Assay outcomes (PubChem BioAssay)
HCMV antiviral = blocks human cytomegalovirus replication. activity change, negative = inhibition, % at 57.5 µM. HFF cells, HCMV-luciferase reporter, 72 h; hits give low values. 410,000 compounds, 4.5% hits; in the data active = activity change below about -60%; inconclusive = no clear call, values can overlap the other calls; inactive = above about -39%; note: % is set by controls: 0 for no effect and ±100 for the full control effect
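HFF cells seeded 16 h at 37C, treated with compounds, infected with luciferase-reporter HCMV at MOI 1 PFU/cell; luciferase read at 72 h post infection, normalized to buffer-only and Salinomycin controls.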
HCV inhibitor = blocks hepatitis C virus | Huh7.5.1 HCVcc-Cre infection, luciferase reporter, 44 h | Potency, µM (doses to about 41.8 µM), inactives show at the highest dose activity change, negative = inhibition, actives largely listed as inhibitors | 340,000 compounds, 3.4% hits; note: potency is the fitted concentration of half-maximal effect; % is set by controls: 0 for no effect and ±100 for the full control effect
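Cells seeded at 1,000/well and cultured 4 h, then compounds added followed by HCVcc-Cre virus (~0.5 moi). After 44 h further culture, luciferase substrate was added, plates held 15 min at room temperature, and luminescence read for 15 sec.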
Sm TGR block = inhibitors of Schistosoma mansoni thioredoxin glutathione reductase; Q962Y6; purified TGR, DTNB reduction, TNB absorbance 405 nm; Potency, µM (titrated, usually from 114 µM), for the others: top-dose activity change, negative = inhibition, hits mostly inhibitors; 360,000 compounds, 3% hits; AID 485364; note: potency is the fitted concentration of half-maximal effect; % is set by controls: 0 for no effect and ±100 for the full control effect; nearly all actives have a fitted effect of over 60% in size
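Kinetic colorimetric format: TGR-catalysed, NADPH-driven DTNB reduction monitored via TNB absorbance. Enzyme dispensed at 20 nM; compound exposure 15 min at room temperature before reaction start.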
Pf growth 96h = inhibits malaria parasite growth, 96 h; AID 504834; 320,000 compounds, 6.9% hits; Potency, µM (highest dose often 28.7 µM), for inactives: at the highest dose activity change, negative = inhibition, hits mostly inhibitors; P. falciparum luciferase reporter growth, 96 h; note: potency is the fitted concentration of half-maximal effect; % is set by controls: 0 for no effect and ±100 for the full control effect
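Readout is luminescence from an integrated firefly luciferase in P. falciparum. Red cells, 2% hematocrit and 0.05% parasitemia final, were cultured with compound through two parasite generations (96 hours) at 37 C, 5% CO2.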
SARS PLP yeast = SARS-CoV PLP inhibition in yeast | S. cerevisiae expressing SARS-CoV PLpro, growth rescue | Potency, µM (series often up to 32.9 µM), for the others: at the highest dose activity, positive = growth rescue, most hits filed as activators | 330,000 compounds, 0.19% hits; calls by dose curve; note: potency is the fitted concentration of half-maximal effect; 0% is about no effect; nearly all actives have a fitted effect of over 55% in size
Pf growth 48h = P. falciparum growth inhibition at 48 hours (one generation) | P. falciparum luciferase growth in erythrocytes, 48 h | Potency, µM (series often up to 28.7 µM), for the others: top-dose activity change, negative = inhibition, actives largely listed as inhibitors | 310,000 compounds, 5.9% hits; note: potency is the fitted concentration of half-maximal effect; % is set by controls: 0 for no effect and ±100 for the full control effect
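First compound was added to culture medium, then infected red cells at 0.1% parasitemia and 2% hematocrit (final). After incubation at 37 C under 5% CO2, luciferase detection reagent was dispensed and light output recorded.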
* = called active by the depositor; ? = inconclusive; . = not tested or not shown. Compounds with a hit are over-represented: about 15% of the library has one in this group of screens. Unless noted, calls come from the whole dose curve; as a rule, active = well fitted curve in the direction sought with a large enough effect; inconclusive = small, poorly fitted or top-dose-only effect, or another doubt; inactive = no such curve, though single readings can be large; an effect the other way counts as inactive or inconclusive.

SMILES	HCMV antiviral	HCV inhibitor	Sm TGR block	Pf growth 96h	SARS PLP yeast	Pf growth 48h
COC(=O)C1=CN(Cc2ccc(OC)c(OC)c2)C=C(C(=O)OC)C1c1cccc(O)c1	51.2	2.4%	9.9%	141.1%	1.4%	?
O=C(Nc1ccc(N2CCCCC2)c(C(=O)O)c1)c1ccco1	38.3	0.5%	-0.6%	?	3.2%	36.0%
O=C1CCC[C@H]2[C@@H](Cc3ccccc3)[C@@H](NS(=O)(=O)c3ccccc3)CC[C@]23CCCN13	-20.9	.	.	.	.	.
CCc1nnc(NS(=O)(=O)c2ccc(NC(=O)/C=C/C(=O)O)cc2)s1	86.2	?	5.62µM*	?	6.2%	20.0%
Cc1ccc(N2C(=O)C(Cl)=C(NCCO)C2=O)c(C)c1	36.1	3.3%	8.91µM*	8.3%	7.8%	24.9%
COCCN1C=C(C(=O)OC)C(c2ccc(Cl)cc2)C(C(=O)OC)=C1	-20.9	-5.5%	.	0.0%	-1.6%	10.4µM*
N#Cc1c(C(F)(F)F)cc(-c2cccs2)nc1SCC(=O)Nc1ccccc1F	-31.2	.	-12.9%	.	.	.
COc1ccccc1-c1ccc([C@@H]2C[C@H]3[C@@H](CN2)CON3C)cc1	41.8	.	.	.	.	.
O=C(NCCc1csc(-c2ccc(Cl)cc2)n1)c1ccco1	6.8	11.2µM*	?	8.7%	-11.8%	-0.7%
CCOC(=O)c1c(NC(=O)COC(=O)CCNS(=O)(=O)c2ccccc2)sc(C(=O)NC)c1C	-11.1	-18.6%	.	.	.	.
COc1ccc(CNC(=O)c2cccc(-n3cnc4cccnc43)c2C)cc1	0.0	.	-1.8%	.	.	.
CS(=O)(=O)Nc1cccc2cccnc12	29.4	24.2%	-1.4%	1.2%	-2.6%	-15.5%
CSc1ccccc1-c1nnc(-c2ccccc2)o1	87.8	8.91µM*	-14.5%	101.1%	-10.1%	151.5%
Cc1ccc(C)c(OCC(=O)N/N=C/c2c(C)nn(-c3ccccc3)c2Cl)c1C	-67.8*	?	-10.6%	224.0%	-1.2%	-19.3%
CC(=O)N1c2ccc(S(=O)(=O)N3CCCCC3)cc2CC1C(=O)Nc1ccc(F)cc1C (stereo not drawn)	-79.3*	-30.0%	1.8%	250.3%	0.2%	-20.1%
CNC(=S)Nc1ccc([N+](=O)[O-])cc1C	1.0	?	10µM*	-27.0%	0.4%	-4.1%
Cc1nc(NC(=O)COC(=O)C(NC(=O)c2ccco2)C(C)C)c(Cl)cc1Cl (stereo not drawn)	103.0	-3.1%	31.6µM*	.	-1.0%	15.2%
Cc1ncc([N+](=O)[O-])n1CCO	-2.4	11.9%	14.2%	17.0%	1.7%	12.6%
CC1CC(C)CN(S(=O)(=O)c2ccc(NC(=O)C3CSC4(C)CCC(=O)N34)cc2)C1 (stereo not drawn)	-20.7	?	0.7%	9.28µM*	-5.6%	?
CCOc1ccc2nc(C)cc(Nc3ccc4c(c3)OCCO4)c2c1	8.6	-28.6%	-29.3%	2.62µM*	2.4%	?
CC(C)CCOc1ccc(C(=O)CCNC(C)C(=O)O)cc1 (stereo not drawn)	.	11.4%	1µM*	51.4%	-2.8%	6.9%
Nc1ncc(Br)nc1NC1CCOCC1	43.8	.	.	.	.	.
Cn1c(SCC(=O)N2CCc3ccccc3C2)nnc1-c1ccncc1	18.5	9.3%	-12.2%	?	5.2%	?
Cc1ccc(S(=O)(=O)c2nnn3c2nc(NC2CCCCC2)c2sccc23)cc1C	-91.6*	.	11.1%	.	.	.
